# Shown are actives, neighbours in structure and some others; about 3.5% of the full set was active somewhere.
# BJeLR viability: kills HRASV12-expressing BJeLR cells | BJeLR (HRASV12) viability, CellTiter-Glo ATP luminescence, 48 h | inhibition, % (test concentration not listed) | 300,000 tested, 0.17% active | AID 1554; in the data active = inhibition above about 50%; inconclusive = no clear call, values can overlap the other calls
# BoNT F protease: blocks Botulinum neurotoxin F light chain protease; inhibition, % at 10 µM; Multiplex microsphere protease cleavage assay, flow cytometry; 360,000 tested, 0.22% active; in the data active = inhibition above about 35%, passing the limit was not always enough; inconclusive = no clear call, values can overlap the other calls; also: plate controls were buffer without enzyme for full effect and enzyme alone for no effect
# Bead autofluor: counter-screen for toxin protease inhibitors: compound fluorescence | compound autofluorescence counterscreen, microsphere flow cytometry; active compounds read high | fluorescence intensity (test concentration not listed) | 360,000 tested, 3.1% active; in the data active = fluorescence intensity above about 16000; inconclusive = no clear call, values can overlap the other calls
# BoNT A protease: inhibitors of Botulinum neurotoxin A light chain protease; multiplex microsphere protease substrate cleavage, flow cytometry; 360,000 tested, 0.17% active; inhibition, % at 10 µM; AID 588499; also: plate controls were buffer without enzyme for full effect and enzyme alone for no effect
# Anthrax LF inh2: inhibitors of Bacillus anthracis lethal factor protease | multiplex microsphere protease cleavage assay, LF | inhibition, % at 10 µM | 360,000 tested, 0.12% active; also: plate controls were buffer without enzyme for full effect and enzyme alone for no effect
# Active calls of the source: *; ? = inconclusive; / = not tested or not shown. Rule as the data show it, unless noted: active = inhibition above about 30%; inconclusive = no clear call, values can overlap the other calls; inactive = below that.
SMILES,BJeLR viability,BoNT F protease,Bead autofluor,BoNT A protease,Anthrax LF inh2
CN(Cc1ccccc1)S(=O)(=O)c1ccc(Cl)c(C(=O)OCC(N)=O)c1,1,3,4272,0,-5
CCC(C)OC(=O)c1[nH]c2c(c1C)C(=O)CC(c1ccc(N(C)C)cc1)C2 (stereo not drawn),-3,-8,6340,-1,-7
OC[C@@H]1CN(Cc2ccccc2)C[C@H](n2cnc3c(NC4CCCC4)ncnc32)O1,/,-10,2874,0,3
CC(C)NC(=O)c1cc(C2CCCCN2S(=O)(=O)c2cccs2)on1 (stereo not drawn),/,-2,4167,-1,0
COC(=O)c1ccccc1NC(=O)c1cc2nc(C3CC3)cc(C(F)(F)F)n2n1,2,-3,21329*,-4,-2
CCCSc1ccc([C@@H]2[C@H]3C(=O)N(CC)C(=O)[C@H]3[C@]3(C(=O)OC)CCCCN23)cc1,5,22,22612*,-7,1
O=C(CCN1C(=O)/C(=C\C=C\c2ccccc2)SC1=S)Nc1ccccc1C(=O)O,2,-5,4940,-2,-2
O=C(CSc1nnc(-c2ccccn2)n1Cc1ccco1)Nc1ccc2c(c1)OCO2,-5,-3,20585*,-1,-3
COc1ccc(/C(N)=N/OC(=O)CSc2ccc(C)cc2)cc1OC,0,-8,8261,0,0
O=C1N/C(=N\N=C\c2ccc3ncccc3c2)SC1Cc1ccc(SC(F)F)cc1 (stereo not drawn),/,4,20635*,?,1
CC1CC(C)(C)N2C(=O)C3(Nc4ccccc4S3)c3cccc1c32 (stereo not drawn),12,-2,22846*,?,-3
CC1=C(C(=O)Nc2ccc(CC(=O)NCc3ccccc3C)cc2)SCCO1,-14,0,6314,-2,-1
Cc1noc(NS(=O)(=O)c2ccc(NC(=O)c3ccoc3C)cc2)c1C,-14,1,6406,0,-3
S=c1[nH]nc(C2CCCCC2)n1/N=C/c1ccc(Br)s1,-16,39*,10813,?,-19
CCOC(=O)C1=C[C@@H](C(C)(C)C)N(S(=O)(=O)c2ccc(C)cc2)[C@H]1c1ccc(Cl)c(Cl)c1,/,-13,6054,0,2
COc1ccc(C2=NOC3(CC(=O)N(c4ccc(C)cc4)C3=O)C2)c(OC)c1 (stereo not drawn),/,3,22248*,2,1
Cc1ccc2c(c1)CNc1ccccc1O2,0,2,3151,0,0
COC(=O)c1sc2ncccc2c1OCc1c(Cl)cccc1Cl,9,1,19174*,2,2
Cc1sc2nc(SCc3ccc(C(=O)O)cc3)n(Cc3ccco3)c(=O)c2c1C,-3,0,3308,1,-2
O=C(NC1(C(F)(F)F)C(=O)Nc2c1c(=O)[nH]c(=O)n2-c1ccc(F)cc1)c1cccnc1 (stereo not drawn),-6,4,18307*,5,-7
OCCN(Cc1ccccc1)Cc1cccc(Cl)c1Cl,2,2,11501,0,-5
c1ccc2c(c1)nc(N1CCOCC1)c1ccccc12,-5,-4,4412,0,0
CCOc1ccc(S(=O)(=O)N2CCN(c3ccccc3OC)CC2)c2cccnc12,-3,-8,3974,0,-5
COc1cc(C(O)P(=O)(OC2CCCCC2)c2ccc(N(C)C)cc2)cc(OC)c1OC (stereo not drawn),-8,-4,16951*,-2,-3
Cc1cccc(CSc2nnc([C@@H]3CCCN3)o2)c1,-1,?,4181,-3,6
SMILES,BJeLR viability,BoNT F protease,Bead autofluor,BoNT A protease,Anthrax LF inh2
O=c1c(O)c(-c2ccccc2)oc2ccccc12,/,12,5182,16,24
CCSc1nnc(NC(=O)c2csc3c2CCCC3)s1,-2,1,22354*,0,-1
COc1ccc(CN2CCN(S(=O)(=O)c3ccc(F)cc3)CC2)c(OC)c1OC,9,4,21826*,1,-4
CCCNC(=O)c1ccccc1NC(=O)c1ccccc1N(C)S(C)(=O)=O,-3,?,4231,0,-1
O=P(Nc1cccnc1)(Oc1ccccc1Cl)Oc1ccccc1Cl,1,86*,7876,7,30*
CC(OC(=O)CCNS(=O)(=O)c1ccccc1)C(=O)Nc1ccc(S(=O)(=O)N2CCCCC2)cc1 (stereo not drawn),/,-5,3933,0,-4
COc1ccc(C(=O)Nc2cc(C(=O)c3ccccc3)c(C)oc2=O)cc1,3,5,10513,0,-6
CC(=O)c1cccc(-c2ccnc3c2CC(C(=O)Nc2cccc(C(F)(F)F)c2)O3)c1 (stereo not drawn),/,0,3638,0,-4
CSCC[C@@H](CO)NC(=O)[C@H]1O[C@@H](n2ccc(N)nc2=O)[C@H](O)[C@@H]1O,/,-1,5646,-1,1
COCCNC(=O)C1CCCN(Cc2ccccc2F)CC1 (stereo not drawn),/,-5,3954,0,1
O=C(CNC(=O)c1ccccc1F)OCCCOC(=O)CNC(=O)c1ccccc1F,-11,-164,30957*,-108,-23
CCOc1ccc(C2=Nn3c(nnc3-c3ccc(OC)cc3)SC2)cc1,19,7,17851*,5,-12
Cc1occc1-c1nnc(SCC(=O)Nc2ccccn2)o1,21,1,3293,0,-1
COc1ccc(N/C=C/C(=O)c2cc(OC)c(OC)c(OC)c2)cc1,53*,-16,3682,-5,-4
COc1ccc(OCC(=O)Nc2ncc3c(n2)CC(C)(C)CC3=O)cc1,3,-4,22939*,?,-2
CCn1c(SCC(=O)N2CCN(c3ccc(F)cc3)CC2)nc2ccccc2c1=O,0,-5,2600,-1,-14
CCCN(CCO)Cc1cccc(Cl)c1,0,-2,16966*,-1,2
COc1ccc(OC)c(NC(=S)NC(=O)c2ccc(Br)o2)c1,-12,-6,5722,0,-3
CC1(C(=O)NC2CCCCC2)CCC(=O)N1C1CCN(Cc2ccccc2)CC1 (stereo not drawn),/,-5,4226,0,-6
CCc1nc(C)ccc1OCC(=O)NCCCN(C)C,/,-2,22619*,-2,-1
O=C(COc1cccc(C(F)(F)F)c1)Nc1ccc(S(=O)(=O)N2CCCC2)cc1,/,-10,25851*,-5,-4
CC1CC(C)CN(CC(=O)c2c[nH]c3ccccc23)C1 (stereo not drawn),3,36*,7467,2,0
COc1ccc(OC)c(NCc2nnc(-c3ccccc3)o2)c1,-5,-11,3904,-3,-10
CCC1CCC(N2CCN(c3ccc([N+](=O)[O-])cc3)CC2)CC1 (stereo not drawn),2,?,2937,3,-11
CCN1/C(=C/c2ccc3cc(C)ccc3[n+]2CC)Sc2cc(C)c(C)cc21,/,-93,8339,49*,-62
SMILES,BJeLR viability,BoNT F protease,Bead autofluor,BoNT A protease,Anthrax LF inh2
Cn1c(=O)c2c(ncn2CC(=O)OCC(=O)NC2CCCc3ccccc32)n(C)c1=O (stereo not drawn),4,-3,22870*,?,-4
CC(=O)Nc1ccc(NC(=O)CN(c2cccc(C)c2)S(C)(=O)=O)cc1,21,-3,22430*,0,-2
CCOC(=O)c1sc(NC(=O)c2ccc(CC)s2)nc1C,-9,2,19861*,2,-2
Cc1ccc(/C=C2\SC(=S)N(CCCC(=O)N3CCOCC3)C2=O)cc1,89*,4,4791,3,-1
Cc1c(C(=O)Nc2cccc(F)c2)cnn1-c1ccccc1,-10,29,3261,2,-1
COc1ccccc1/C=C1\SC(=S)N(CCC(=O)Nc2nnc(C)s2)C1=O,-2,-2,4184,1,-2
